Compounds with a hit are over-represented: about 12% of the library has one in this group of screens.
Sfp PPTase inh – inhibitors of Bacillus subtilis Sfp phosphopantetheinyl transferase; Q9F4F7; Biochemical Sfp PPTase activity, qHTS; Potency, µM, for inactives: largest response in the series, negative = inhibition, usual class: inhibitors; 310,000 compounds, 3.5% hits;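 note: the enzyme is Sfp with the accession as filed and its product quenches rhodamine fluorescence; 0% = enzyme reaction without inhibitor and -100% = no enzyme wells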
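Fluorescence-quenching assay: 15 nM Sfp-PPTase preincubated 15 min at room temperature with compound, then 5 uM rhodamine-CoA and 12.5 uM BHQ-2-labelled YbbR peptide added. Fluorescence (ex 525/em 598 nm) read at start and after 30 min; difference gives rate.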
G9a block – inhibitors of human histone lysine methyltransferase G9a; 350,000 compounds, 8.8% hits; Potency, µM (highest dose often 102 µM), inactives show at the highest dose activity, negative = inhibition, most hits filed as inhibitors; G9a H3K9 monomethylation, AlphaScreen, 2 h; Q96KQ7; note: % is set by controls: 0 for no effect and ±100 for the full control effect; nearly all actives have a fitted effect of over 75% in size
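Methyltransferase reactions run at room temperature for 2 h (20 nM enzyme, 500 nM biotin-H3K9 peptide, 20 uM SAM) after a 15 min compound preincubation; product detected by AlphaScreen beads and anti-H3K9me1 antibody.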
JMJD2A Tudor – inhibitors of human JMJD2A Tudor domain; AID 504339; 390,000 compounds, 4.4% hits; AlphaScreen JMJD2A-Tudor / H3K4me3 peptide binding; Potency, µM (highest dose often 114 µM), inactives show at the top dose activity change, negative = inhibition, usual class: inhibitors; O75164; note: % is set by controls: 0 for no effect and ±100 for the full control effect; nearly all actives have a fitted effect of over 50% in size
BAZ2B block – inhibitors of human BAZ2B bromodomain; Q9UIF8; AlphaScreen BAZ2B-H3K14Ac peptide displacement; 360,000 compounds, 4.4% hits; Potency, µM (highest dose often 114 µM), inactives show at the highest dose activity change, negative = inhibition, usual class: inhibitors; AID 504333; note: % is set by controls: 0 for no effect and ±100 for the full control effect; nearly all actives have a fitted effect of over 60% in size
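AlphaScreen displacement: compounds (up to 110uM) incubated 30 min at room temperature with a preformed 50 nM BAZ2B/50 nM biotinylated H3K14Ac peptide complex in PBS pH 7.4 with Tween-20. Donor and acceptor beads at 10 ug/mL final added, 20 min light-protected before reading.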
HP1b chromo inh – HP1-beta chromodomain-methylated histone interaction inhibition; P83916; AlphaScreen HP1-beta / biotin-H3K9me3 peptide binding; Potency, µM (highest dose often 114 µM), inactives show at the top dose activity change, negative = inhibition, hits mostly inhibitors; 390,000 compounds, 0.56% hits; AID 540317; note: nearly all actives have a fitted effect of over 70% in size
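HP1-beta protein (50 nM final) preincubated 30 min at room temperature with biotinylated H3(1-18)K9me3 peptide (50 nM) in PBS pH 7.4, 0.01% Tween-20, then compound added for 30 min. AlphaScreen streptavidin donor/nickel chelate acceptor beads (10 ug/mL final), 30 min dark, luminescence read.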
* = called active by the depositor; ? = inconclusive; . = no result shown; ! = not active in a repeat; [ ] = another dose, or the depositor's remark. Calls come from the whole dose curve; as a rule, active = well fitted curve in the direction sought with a large enough effect; inconclusive = small, poorly fitted or top-dose-only effect, or another doubt; inactive = no such curve, though single readings can be large; an effect the other way counts as inactive or inconclusive. Potency is the fitted concentration of half-maximal effect.

SMILES	Sfp PPTase inh	G9a block	JMJD2A Tudor	BAZ2B block	HP1b chromo inh
COc1cccc(CN2CCN(C(=O)c3cccc4ccccc34)CC2)c1	-13%	.	28µM*	-36%[57.1 µM]	?
O=C(COC(=O)c1ccc(S(=O)(=O)NCc2ccco2)cc1)NCCC1=CCCCC1	-3%	-44%[12.7 µM]	-21%	?	8%
CN(C(=O)CSc1nnc(-c2ccccc2)c(-c2ccccc2)n1)C1CCS(=O)(=O)C1 (centres undefined)	-4%	8%[59 µM]	-27%	-11%	32%
Cc1nc2ccccn2c1/C(O)=C1\C(=O)C(=O)N(CCN2CCOCC2)C1c1ccncc1 (centres undefined)	5%	?	25µM*	?	2%
CN(C)c1ccc(/C=C2\SC(=O)N(CC(O)Cn3c4ccccc4c4ccccc43)C2=O)cc1 (centres undefined)	16%	9%[59 µM]	-25%	-3%	16%
CCn1c(COc2ccccc2C)nnc1SCC(=O)Nc1ccc2c(c1)OCCO2	15%	-5%[12.7 µM]	-10%	3%	26%
Cc1cc(O)c(/C=N/Nc2ccccc2Cl)c(=O)o1	-11%	1.4µM*	56µM*	-4%	17%
COc1ccc(OC)c(NC(=O)Cn2cnc3c(oc4ccccc43)c2=O)c1	.	-8%[59 µM]	-27%	-4%	-3%
COc1ccc(C(=O)NC(=S)Nc2ccc(CN3CCOCC3)cc2)cc1	-3%	45µM*	-12%	-34%	-6%
CC1CCCN(C(=O)C(C)Nc2cc(Cl)ccc2N2CCOCC2)C1 (centres undefined)	2%	40µM*	?	?	2%
COc1cc(CN2CCN(C(=O)c3cccc4ccccc34)CC2)cc(OC)c1OC	-3%	20µM*	20µM*	56µM*	?
Cn1c(=O)c2c(-c3ccc(C(C)(C)C)cc3)n(N3CCOCC3)cc2n(C)c1=O	8%	-13%	-9%	50%	18%
Cc1cc(NC(c2cccnc2)c2ccc3cccnc3c2O)no1 (centres undefined)	-21%	35µM*	32µM*	7.9µM*	26%
CCN(CC)C(=O)Cn1cc(S(=O)(=O)CC(=O)Nc2ccc(C(N)=O)cc2)c2ccccc21	5%	45µM*	-20%	-23%	37%
O=C(NCC1CCCO1)c1ccc2c(=O)n(CCc3ccccc3)c(=O)[nH]c2c1 (centres undefined)	18%	17%[2.33 µM]	-12%	-5%	21%
N#Cc1nc(COc2ccccc2F)oc1NCc1ccc(F)cc1	30%	35µM*	-30%	?	-8%
CCc1ccccc1NC(=O)COC(=O)c1cccs1	11%	16%[59 µM]	-8%	9%	5%
CC(=O)c1cccc(NC(=O)c2cc(-c3ccco3)nc3ccccc23)c1	-10%	50µM*	-25%	-18%	-2%
Cc1ccc(S(=O)(=O)NC(=O)c2cccc(N(C)C)c2)cc1	.	.	-17%	.	30%
O=C(O)c1cc(-c2ccc(/C=C3\NC(=O)N(c4ccccc4)C3=O)o2)ccc1Cl	79µM*	45µM*	56µM*	79µM*	-4%
C#CCOCCOCCOCCNc1nc(N2CCN(C(=O)[C@H](CCCCN)n3cc(CN)nn3)CC2)nc(N2CCN(C(=O)[C@H](CCCCN)n3cc([C@@H](N)CC(N)=O)nn3)CC2)n1	.	.	35µM*	.	13%
Cc1ccccc1C(=O)N1CCC(C(=O)N(CC(C)C)c2c(N)n(CC(C)C)c(=O)[nH]c2=O)CC1	.	15%[12.7 µM]	-14%	4%	28%
Cn1c(N2CCC(C(N)=O)CC2)nc2c1c(=O)n(Cc1cccc(Br)c1)c(=O)n2C	-4%	-31%	-18%	?	4%
O=C(Nc1ccncc1)Nc1cccc(Cl)c1	7%	.	-6%	-3%	46%
CCc1nc(SCC(=O)NNC(=O)C(C)C)c2ccccc2n1	4%	20%[59 µM]	-11%	-5%	14%
SMILES	Sfp PPTase inh	G9a block	JMJD2A Tudor	BAZ2B block	HP1b chromo inh
Oc1ccc(-c2csc(Nc3ccccn3)n2)cc1O	45µM*	11µM*	56µM*	40µM*	14µM*
COc1ccccc1-c1nnc(SCC(=O)c2c(N)n(C3CC3)c(=O)[nH]c2=O)n1C	.	-6%[12.7 µM]	-18%	11%	7%
Cc1nc(-c2ccc(F)cc2)c(CC(=O)N(C)CC(=O)Nc2ccc(Br)cc2C)s1	.	32µM*	-33%	-19%	6%
CCN(CC)c1ccc(C(=O)OCC(=O)Nc2cc(C)on2)cc1	.	16%[2.33 µM]	-20%	8%	-1%
CCC(C)(C)NC(=O)CN(C(=O)C(=O)Nc1ccc2c(c1)OCCO2)C1CC1	-15%	-23%	-8%	-30%	4%
CCC[C@H](CN[C@@H](CNC)[C@H](C)CC)NCCc1cc(C(F)(F)F)cc(C(F)(F)F)c1	20%	-5%	-23%	-9%	39%
Cc1cc(O)c(/C=N/Nc2cccc(Cl)c2)c(=O)o1	-15%	2.2µM*	-26%[11.4 µM]	-7%	36%
O=c1cc(-c2ccccc2Cl)oc2c(Br)ccc(O)c12	11%	56µM*!	-26%	-12%	18%
COc1cccc(NC(=O)CN(CCc2ccccc2)S(=O)(=O)c2ccc(Cl)cc2)c1	.	14µM*	28µM*	?	-19%
Cc1ccc(N=Cc2c(O)c3ccccc3oc2=O)c(C)c1	8%	15%	5%	-12%	45%
O=S(=O)(Nc1nccs1)c1cnc(Cl)c(Br)c1	50µM*	4%[59 µM]	-16%	0%	22%
O=C1S/C(=C/c2ccc(N3CCOCC3)o2)C(=O)N1Cc1c(F)cccc1Cl	4.5µM*	1.8µM*	-30%	4%	39%
O=C(CCl)c1ccc2[nH]c(=O)oc2c1	-15%	45µM*	-23%	?	47%
CC(=O)c1ccc(NC(=S)Nc2cccc(S(=O)(=O)Nc3c(C)n(C)n(-c4ccccc4)c3=O)c2)cc1	22µM*	?	-22%	.	16%
CC(C)NCC(=O)Nc1c2c(nc3ccccc13)CCC2	?	18µM*	22µM*	50µM*	-1%
CN(C)c1ccc(C(c2nnnn2C(C)(C)C)N2CCc3ccccc3C2)cc1 (centres undefined)	-12%	40µM*	.	?	.
COc1ccc(CCNc2ccc(C(CC(N)=O)NC(=O)c3cc(OC)ccc3OC)cc2[N+](=O)[O-])cc1 (centres undefined)	6%	45µM*	?	32µM*	-19%
COc1ccc(/C=C2\CCc3ccccc3C2=O)cc1Cn1cccn1	-24%	?	?	?	-4%
CC1(C)Cc2c(c(-c3ccco3)nc3n[nH]c(N)c23)CO1	3%	-14%	-14%	-32%	24%
O=C(NCc1ccc(Cl)cc1)C(=O)Nc1nccs1	-9%	50µM*	-8%[11.4 µM]	-13%	21%
COCCSc1ccccc1C(=O)NCc1ccco1	18µM*	?	-30%	-1%	10%
COc1ccc(-c2cc(C(=O)N/N=C/c3cc(OC)c(OC)cc3OC)c3ccccc3n2)cc1	.	.	-8%	.	13%

Screens as filed in PubChem.
